# Results taken from paper PMC7862700, “An all-to-all approach to the identification of sequence-specific readers for epigenetic DNA modifications on cytosine”.
# Assays:
# Experiment in all cases: DAPPL (digital affinity profiling via proximity ligation, sequencing); 10 mM Tris-HCl pH 7.5, 50 mM NaCl, 1 mM DTT, 4% glycerol, room temperature, 30 min; GST-TFs on glutathione beads, 16-mer random dsDNA library, 0.1% formaldehyde crosslink after washing; high values mean tight binding
# ELK1 = target: T1, ELK1 (Homo sapiens, UniProt P19419 1-428); conditions: protein: recombinant; tags: N-terminal GST; dsDNA, one strand shown
# T1 sequence: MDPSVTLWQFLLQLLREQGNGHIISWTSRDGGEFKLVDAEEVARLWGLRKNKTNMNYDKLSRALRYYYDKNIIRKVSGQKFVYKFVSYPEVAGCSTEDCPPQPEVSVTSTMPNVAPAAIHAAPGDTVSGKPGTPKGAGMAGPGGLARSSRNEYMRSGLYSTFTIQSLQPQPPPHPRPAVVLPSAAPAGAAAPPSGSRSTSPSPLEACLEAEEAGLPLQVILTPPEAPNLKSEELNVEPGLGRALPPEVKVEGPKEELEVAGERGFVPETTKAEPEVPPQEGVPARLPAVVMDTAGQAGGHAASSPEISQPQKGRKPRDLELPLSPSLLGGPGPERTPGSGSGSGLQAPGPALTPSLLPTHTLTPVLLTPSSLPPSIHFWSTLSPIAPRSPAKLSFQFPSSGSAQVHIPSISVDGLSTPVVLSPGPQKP
# In short: (§1)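 Human transcription factors carrying a GST fusion were produced in yeast, bound to glutathione beads, tagged with DNA barcodes and pooled together with a tag-only sample. Each pool was held with 200 nmole of a random double-stranded 16-mer DNA library in Tris/NaCl/DTT/glycerol buffer for 30 min at room temperature, then washed, crosslinked in 0.1% formaldehyde, proximity-ligated with BsaI/T4 ligase (1 h, 37 °C), PCR-amplified and sequenced on an Illumina NextSeq500. Binding signal is the read frequency of each hexamer for a given factor divided by its frequency in the tag-only sample.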
# GABPA = target: T2, GABPA (Homo sapiens, UniProt Q06546 1-454); conditions: protein: recombinant; tags: N-terminal GST; dsDNA, one strand shown
# T2 sequence: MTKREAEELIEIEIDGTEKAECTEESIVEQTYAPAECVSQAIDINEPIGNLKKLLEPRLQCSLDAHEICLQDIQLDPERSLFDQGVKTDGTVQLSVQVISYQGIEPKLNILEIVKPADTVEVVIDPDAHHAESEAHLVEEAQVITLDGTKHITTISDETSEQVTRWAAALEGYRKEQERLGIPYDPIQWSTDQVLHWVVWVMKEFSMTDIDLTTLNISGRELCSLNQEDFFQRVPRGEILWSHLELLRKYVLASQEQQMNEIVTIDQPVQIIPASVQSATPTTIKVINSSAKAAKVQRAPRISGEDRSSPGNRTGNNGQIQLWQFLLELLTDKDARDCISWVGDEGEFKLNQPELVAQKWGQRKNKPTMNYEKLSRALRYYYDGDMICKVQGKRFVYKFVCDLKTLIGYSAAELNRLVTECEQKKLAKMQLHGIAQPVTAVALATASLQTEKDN
# In short: as §1
# ELF1 = ELF1 (Homo sapiens, UniProt P32519 1-619); conditions: protein: recombinant; tags: N-terminal GST; dsDNA, one strand shown
# In short: as §1
# EHF = target: T3, EHF (Homo sapiens, UniProt Q9NZC4 1-300); conditions: protein: recombinant; tags: N-terminal GST; dsDNA, one strand shown
# T3 sequence: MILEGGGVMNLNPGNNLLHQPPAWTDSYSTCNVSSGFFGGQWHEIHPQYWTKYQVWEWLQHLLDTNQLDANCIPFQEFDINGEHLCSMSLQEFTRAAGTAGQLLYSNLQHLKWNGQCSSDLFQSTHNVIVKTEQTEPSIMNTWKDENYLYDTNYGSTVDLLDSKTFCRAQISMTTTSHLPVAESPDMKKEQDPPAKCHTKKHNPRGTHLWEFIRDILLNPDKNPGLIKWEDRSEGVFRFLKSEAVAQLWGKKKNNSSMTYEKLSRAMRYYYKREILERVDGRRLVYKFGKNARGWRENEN
# In short: as §1
# SPI1 = SPI1 (Homo sapiens, UniProt P17947 1-270); conditions: protein: recombinant; tags: N-terminal GST; dsDNA, one strand shown
# In short: as §1
# SPIB = SPIB (Homo sapiens, UniProt Q01892 1-262); conditions: protein: recombinant; tags: N-terminal GST; dsDNA, one strand shown
# In short: as §1
# ELK3 = target: T4, ELK3 (Homo sapiens, UniProt P41970 1-407); conditions: protein: recombinant; tags: N-terminal GST; dsDNA, one strand shown
# T4 sequence: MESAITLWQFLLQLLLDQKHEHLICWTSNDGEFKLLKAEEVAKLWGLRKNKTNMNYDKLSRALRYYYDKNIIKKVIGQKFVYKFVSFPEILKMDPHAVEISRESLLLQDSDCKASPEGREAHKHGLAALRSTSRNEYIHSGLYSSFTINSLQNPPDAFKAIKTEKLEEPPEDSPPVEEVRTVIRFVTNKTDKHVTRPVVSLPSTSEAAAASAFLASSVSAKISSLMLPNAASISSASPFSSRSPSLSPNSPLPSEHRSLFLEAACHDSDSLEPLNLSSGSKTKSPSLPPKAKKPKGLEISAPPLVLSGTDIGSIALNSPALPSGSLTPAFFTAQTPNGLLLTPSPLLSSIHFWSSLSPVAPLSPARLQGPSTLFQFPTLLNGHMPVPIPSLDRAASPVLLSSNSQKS
# In short: as §1
# HSF1 = HSF1 (Homo sapiens, UniProt Q00613 1-529); conditions: protein: recombinant; tags: N-terminal GST; chain copies: 3; dsDNA, one strand shown
# In short: as §1
# SPIC = target: T5, SPIC (Homo sapiens, UniProt Q8N5J4 1-248); conditions: protein: recombinant; tags: N-terminal GST; dsDNA, one strand shown
# T5 sequence: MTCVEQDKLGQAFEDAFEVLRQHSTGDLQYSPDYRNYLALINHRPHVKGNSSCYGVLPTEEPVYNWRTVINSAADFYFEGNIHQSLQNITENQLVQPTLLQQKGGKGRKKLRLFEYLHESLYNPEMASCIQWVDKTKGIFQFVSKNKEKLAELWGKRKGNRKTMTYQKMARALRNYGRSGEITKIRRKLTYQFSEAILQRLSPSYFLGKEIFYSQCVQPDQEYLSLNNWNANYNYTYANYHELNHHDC
# In short: as §1
# ELF4 = ELF4 (Homo sapiens, UniProt Q99607 1-663); conditions: protein: recombinant; tags: N-terminal GST; dsDNA, one strand shown
# In short: as §1
# ELK4 = target: T6, ELK4 (Homo sapiens, UniProt P28324-2 1-405); conditions: protein: recombinant; tags: N-terminal GST; dsDNA, one strand shown
# T6 sequence: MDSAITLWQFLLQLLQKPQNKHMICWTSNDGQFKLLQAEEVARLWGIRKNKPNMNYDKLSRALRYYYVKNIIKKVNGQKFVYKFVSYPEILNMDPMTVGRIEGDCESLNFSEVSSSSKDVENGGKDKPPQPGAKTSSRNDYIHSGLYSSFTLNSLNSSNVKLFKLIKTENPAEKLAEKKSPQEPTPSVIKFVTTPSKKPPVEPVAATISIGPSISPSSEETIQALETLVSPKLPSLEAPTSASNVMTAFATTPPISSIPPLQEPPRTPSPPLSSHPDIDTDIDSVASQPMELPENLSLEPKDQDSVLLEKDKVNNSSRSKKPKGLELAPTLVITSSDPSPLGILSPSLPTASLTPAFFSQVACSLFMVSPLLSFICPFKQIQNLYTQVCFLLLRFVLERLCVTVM
# In short: as §1
# ETV2 = target: T7, ETV2 (Homo sapiens, UniProt O00321 1-342); conditions: protein: recombinant; tags: N-terminal GST; dsDNA, one strand shown
# T7 sequence: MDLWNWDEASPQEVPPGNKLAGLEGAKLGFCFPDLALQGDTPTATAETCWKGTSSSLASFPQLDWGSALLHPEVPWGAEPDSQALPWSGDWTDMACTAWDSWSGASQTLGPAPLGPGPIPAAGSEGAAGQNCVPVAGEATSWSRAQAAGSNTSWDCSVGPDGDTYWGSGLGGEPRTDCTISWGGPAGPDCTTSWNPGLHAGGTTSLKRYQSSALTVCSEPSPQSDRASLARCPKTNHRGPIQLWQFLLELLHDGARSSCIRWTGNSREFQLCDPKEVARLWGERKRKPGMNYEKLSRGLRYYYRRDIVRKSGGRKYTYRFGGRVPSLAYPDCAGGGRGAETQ
# In short: as §1
# CRX = CRX (Homo sapiens, UniProt O43186 1-299); conditions: protein: recombinant; tags: N-terminal GST; dsDNA, one strand shown
# In short: as §1
# ETV1 = ETV1 (Homo sapiens, UniProt P50549 1-477); conditions: protein: recombinant; tags: N-terminal GST; dsDNA, one strand shown
# In short: as §1
# ETV3L = target: T8, ETV3L (Homo sapiens, UniProt Q6ZN32 1-361); conditions: protein: recombinant; tags: N-terminal GST; dsDNA, one strand shown
# T8 sequence: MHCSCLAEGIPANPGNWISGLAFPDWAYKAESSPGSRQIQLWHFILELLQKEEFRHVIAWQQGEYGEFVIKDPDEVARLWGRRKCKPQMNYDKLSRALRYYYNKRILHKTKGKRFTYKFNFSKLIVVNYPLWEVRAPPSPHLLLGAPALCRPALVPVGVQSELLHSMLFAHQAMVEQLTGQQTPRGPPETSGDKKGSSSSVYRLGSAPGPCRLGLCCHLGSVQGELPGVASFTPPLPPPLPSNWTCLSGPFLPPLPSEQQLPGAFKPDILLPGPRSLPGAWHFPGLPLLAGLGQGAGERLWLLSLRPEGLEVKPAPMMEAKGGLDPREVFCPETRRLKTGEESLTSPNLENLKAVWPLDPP
# In short: as §1
# ETS2 = target: T9, ETS2 (Homo sapiens, UniProt P15036 1-469); conditions: protein: recombinant; tags: N-terminal GST; dsDNA, one strand shown
# T9 sequence: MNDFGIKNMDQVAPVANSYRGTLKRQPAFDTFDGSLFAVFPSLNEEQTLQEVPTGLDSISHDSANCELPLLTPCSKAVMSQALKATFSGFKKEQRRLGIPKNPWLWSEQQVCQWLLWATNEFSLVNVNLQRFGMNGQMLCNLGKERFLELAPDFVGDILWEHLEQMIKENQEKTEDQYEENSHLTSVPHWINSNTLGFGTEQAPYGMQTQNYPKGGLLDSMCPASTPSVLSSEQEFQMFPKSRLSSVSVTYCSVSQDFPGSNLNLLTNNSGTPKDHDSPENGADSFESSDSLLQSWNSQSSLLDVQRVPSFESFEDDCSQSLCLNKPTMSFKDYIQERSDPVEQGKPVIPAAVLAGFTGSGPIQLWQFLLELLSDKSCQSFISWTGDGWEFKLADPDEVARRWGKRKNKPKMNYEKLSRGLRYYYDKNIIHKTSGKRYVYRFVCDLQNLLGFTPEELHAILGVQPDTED
# In short: as §1
# ETV7 = target: T10, ETV7 (Homo sapiens, UniProt Q9Y603 1-341); conditions: protein: recombinant; tags: N-terminal GST; dsDNA, one strand shown
# T10 sequence: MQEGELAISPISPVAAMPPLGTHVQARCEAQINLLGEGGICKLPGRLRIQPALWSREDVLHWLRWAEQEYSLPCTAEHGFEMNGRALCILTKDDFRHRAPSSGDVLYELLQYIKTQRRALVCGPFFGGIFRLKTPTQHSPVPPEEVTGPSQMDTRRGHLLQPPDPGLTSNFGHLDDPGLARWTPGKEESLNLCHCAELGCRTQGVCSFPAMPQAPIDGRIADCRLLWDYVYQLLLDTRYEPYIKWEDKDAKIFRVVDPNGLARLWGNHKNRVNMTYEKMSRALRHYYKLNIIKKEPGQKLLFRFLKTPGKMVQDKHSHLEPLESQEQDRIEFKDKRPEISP
# In short: as §1
# ELF5 = target: T11, ELF5 (Homo sapiens, UniProt Q9UKW6-2 1-255); conditions: protein: recombinant; tags: N-terminal GST; dsDNA, one strand shown
# T11 sequence: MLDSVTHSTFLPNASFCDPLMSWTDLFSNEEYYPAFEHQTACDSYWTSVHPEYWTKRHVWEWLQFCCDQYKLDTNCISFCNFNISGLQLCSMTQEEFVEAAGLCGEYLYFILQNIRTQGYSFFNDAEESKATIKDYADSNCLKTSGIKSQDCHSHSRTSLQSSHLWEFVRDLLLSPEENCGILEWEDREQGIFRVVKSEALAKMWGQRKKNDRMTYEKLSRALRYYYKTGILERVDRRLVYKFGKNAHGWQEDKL
# In short: as §1
# ETV3 = target: T12, ETV3 (Homo sapiens, UniProt P41162-2 1-143); conditions: protein: recombinant; tags: N-terminal GST; dsDNA, one strand shown
# T12 sequence: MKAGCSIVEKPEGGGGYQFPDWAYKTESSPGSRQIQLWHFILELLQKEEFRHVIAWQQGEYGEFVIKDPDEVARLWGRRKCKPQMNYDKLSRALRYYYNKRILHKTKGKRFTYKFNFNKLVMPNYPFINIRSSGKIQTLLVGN
# In short: as §1
# Chain of ELF1 (P32519 whole entry): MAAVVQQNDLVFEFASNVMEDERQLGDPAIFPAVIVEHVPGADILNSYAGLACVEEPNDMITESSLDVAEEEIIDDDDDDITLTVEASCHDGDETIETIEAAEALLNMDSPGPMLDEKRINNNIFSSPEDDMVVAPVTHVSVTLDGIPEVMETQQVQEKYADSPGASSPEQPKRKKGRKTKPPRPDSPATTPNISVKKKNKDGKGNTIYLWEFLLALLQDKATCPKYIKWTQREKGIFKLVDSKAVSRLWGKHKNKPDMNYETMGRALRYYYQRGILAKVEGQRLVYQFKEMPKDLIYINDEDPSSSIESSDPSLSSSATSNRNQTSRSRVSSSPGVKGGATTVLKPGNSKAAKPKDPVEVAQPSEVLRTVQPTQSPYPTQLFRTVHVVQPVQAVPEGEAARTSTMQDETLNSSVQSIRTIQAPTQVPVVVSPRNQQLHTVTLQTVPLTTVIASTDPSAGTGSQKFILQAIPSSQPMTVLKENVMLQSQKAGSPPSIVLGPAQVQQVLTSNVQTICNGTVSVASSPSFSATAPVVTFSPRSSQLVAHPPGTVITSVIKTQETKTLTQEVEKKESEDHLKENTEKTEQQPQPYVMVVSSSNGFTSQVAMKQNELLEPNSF
# Chain of HSF1 (Q00613 whole entry): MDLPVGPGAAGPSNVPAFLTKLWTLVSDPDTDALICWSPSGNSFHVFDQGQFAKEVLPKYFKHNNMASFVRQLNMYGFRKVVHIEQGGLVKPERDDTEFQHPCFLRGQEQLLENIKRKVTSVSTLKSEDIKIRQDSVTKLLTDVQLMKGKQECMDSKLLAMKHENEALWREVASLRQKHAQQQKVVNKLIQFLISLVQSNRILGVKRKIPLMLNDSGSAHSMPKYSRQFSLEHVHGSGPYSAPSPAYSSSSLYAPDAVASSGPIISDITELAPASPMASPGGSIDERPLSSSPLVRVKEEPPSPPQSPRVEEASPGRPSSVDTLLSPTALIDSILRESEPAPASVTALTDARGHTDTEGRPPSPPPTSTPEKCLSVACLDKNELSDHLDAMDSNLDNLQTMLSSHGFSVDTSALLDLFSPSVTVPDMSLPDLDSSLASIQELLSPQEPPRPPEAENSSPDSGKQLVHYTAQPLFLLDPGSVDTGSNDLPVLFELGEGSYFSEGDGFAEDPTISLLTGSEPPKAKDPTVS
# Chain of ETV1 (P50549 whole entry): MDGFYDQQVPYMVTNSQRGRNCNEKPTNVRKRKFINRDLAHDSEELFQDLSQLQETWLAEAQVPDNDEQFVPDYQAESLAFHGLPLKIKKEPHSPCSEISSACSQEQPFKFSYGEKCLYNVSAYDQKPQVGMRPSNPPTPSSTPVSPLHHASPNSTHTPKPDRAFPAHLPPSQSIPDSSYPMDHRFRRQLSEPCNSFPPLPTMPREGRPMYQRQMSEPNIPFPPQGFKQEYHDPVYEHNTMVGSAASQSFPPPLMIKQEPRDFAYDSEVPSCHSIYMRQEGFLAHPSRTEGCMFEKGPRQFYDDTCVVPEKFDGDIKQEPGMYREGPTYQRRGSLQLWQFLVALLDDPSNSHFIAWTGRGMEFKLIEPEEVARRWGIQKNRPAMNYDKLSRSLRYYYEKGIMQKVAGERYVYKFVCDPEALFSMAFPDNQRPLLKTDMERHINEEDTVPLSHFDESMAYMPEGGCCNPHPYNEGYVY
# Chain of ELF4 (Q99607 whole entry): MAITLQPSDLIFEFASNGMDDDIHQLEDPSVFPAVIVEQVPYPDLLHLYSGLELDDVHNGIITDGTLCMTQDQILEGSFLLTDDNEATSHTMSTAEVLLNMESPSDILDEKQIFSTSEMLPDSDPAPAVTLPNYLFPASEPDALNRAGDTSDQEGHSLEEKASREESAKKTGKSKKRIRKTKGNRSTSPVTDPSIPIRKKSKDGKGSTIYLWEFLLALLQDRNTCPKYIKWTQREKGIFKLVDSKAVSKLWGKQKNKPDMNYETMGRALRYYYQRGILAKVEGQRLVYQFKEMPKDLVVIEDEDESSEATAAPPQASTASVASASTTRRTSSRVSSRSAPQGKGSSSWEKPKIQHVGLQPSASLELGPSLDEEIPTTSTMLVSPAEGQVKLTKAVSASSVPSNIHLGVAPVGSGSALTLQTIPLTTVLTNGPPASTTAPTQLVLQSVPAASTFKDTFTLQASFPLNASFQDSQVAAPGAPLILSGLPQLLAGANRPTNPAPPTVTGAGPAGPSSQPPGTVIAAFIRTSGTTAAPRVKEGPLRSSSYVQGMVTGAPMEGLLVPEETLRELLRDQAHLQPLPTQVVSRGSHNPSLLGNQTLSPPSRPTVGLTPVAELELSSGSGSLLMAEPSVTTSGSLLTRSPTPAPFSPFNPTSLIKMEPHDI
# Chain of SPIB (Q01892 whole entry): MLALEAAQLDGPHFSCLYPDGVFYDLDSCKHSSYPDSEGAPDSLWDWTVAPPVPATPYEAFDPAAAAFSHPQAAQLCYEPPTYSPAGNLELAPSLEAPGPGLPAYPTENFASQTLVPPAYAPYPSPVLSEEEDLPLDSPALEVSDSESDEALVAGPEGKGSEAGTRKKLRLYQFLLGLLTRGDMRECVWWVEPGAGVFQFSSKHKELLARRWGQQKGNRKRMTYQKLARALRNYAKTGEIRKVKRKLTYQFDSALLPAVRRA
# Chain of CRX (O43186 whole entry): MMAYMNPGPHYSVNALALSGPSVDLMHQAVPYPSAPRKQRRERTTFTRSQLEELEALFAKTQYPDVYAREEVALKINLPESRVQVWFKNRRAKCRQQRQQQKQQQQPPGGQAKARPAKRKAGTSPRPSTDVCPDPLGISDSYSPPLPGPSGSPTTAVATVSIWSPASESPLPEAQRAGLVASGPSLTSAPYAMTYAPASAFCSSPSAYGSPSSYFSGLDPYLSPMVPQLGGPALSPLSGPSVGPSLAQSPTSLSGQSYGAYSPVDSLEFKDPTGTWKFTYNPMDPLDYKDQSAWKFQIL
sequence,measurement,setting,value
TGATAA,binding signal,ELK1,"1.04 fold enrichment (6-mer frequency, TF over GST control)"
same,binding signal,GABPA,"1.03 fold enrichment (6-mer frequency, TF over GST control)"
same,binding signal,ELF1,"1 fold enrichment (6-mer frequency, TF over GST control)"
same,binding signal,EHF,"1.07 fold enrichment (6-mer frequency, TF over GST control)"
same,binding signal,SPI1,"1.05 fold enrichment (6-mer frequency, TF over GST control)"
same,binding signal,SPIB,"1.05 fold enrichment (6-mer frequency, TF over GST control)"
same,binding signal,ELK3,"1.09 fold enrichment (6-mer frequency, TF over GST control)"
same,binding signal,HSF1,"1.2 fold enrichment (6-mer frequency, TF over GST control)"
same,binding signal,SPIC,"1.04 fold enrichment (6-mer frequency, TF over GST control)"
same,binding signal,ELF4,"1.07 fold enrichment (6-mer frequency, TF over GST control)"
same,binding signal,ELK4,"1.06 fold enrichment (6-mer frequency, TF over GST control)"
same,binding signal,ETV2,"1.02 fold enrichment (6-mer frequency, TF over GST control)"
same,binding signal,CRX,"1.52 fold enrichment (6-mer frequency, TF over GST control)"
same,binding signal,ETV1,"1.07 fold enrichment (6-mer frequency, TF over GST control)"
same,binding signal,ETV3L,"1.06 fold enrichment (6-mer frequency, TF over GST control)"
same,binding signal,ETS2,"1.01 fold enrichment (6-mer frequency, TF over GST control)"
same,binding signal,ETV7,"1.08 fold enrichment (6-mer frequency, TF over GST control)"
same,binding signal,ELF5,"1.02 fold enrichment (6-mer frequency, TF over GST control)"
same,binding signal,ETV3,"1.05 fold enrichment (6-mer frequency, TF over GST control)"
